Data taken from PubChem BioAssay AID686978 (National Center for Advancing Translational Sciences (NCATS), 2013).
The whole screen tested about 420,000 compounds, of which about 64,000 (15%) were called active. Roughly 27% stayed inconclusive and do not appear here. Only a sample is shown. Values without a mark were called inactive. The call rests on the fitted dose curve; in most records, active means well fitted inhibition curve with a large enough effect; inconclusive means small, poorly fitted or top-dose-only effect; inactive means flat fitted curve, though single readings scatter.

Assay: qHTS for Inhibitors of human tyrosyl-DNA phosphodiesterase 1 (TDP1): qHTS in cells in absence of CPT; further: nearly all actives have a fitted effect of over 55% in size
Settings: DT40 Tdp1-/- hTDP1 cells, no CPT, ATP luminescence, 48 h; activity change, negative = growth inhibition: at 46.2 µM (top of the series)
Procedure, shortened: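 Chicken DT40 Tdp1-/- cells stably complemented with human TDP1 were seeded at 400 cells/well with DMSO in place of 20 nM camptothecin. After compound pinning, cells grew at least 48 hr at 37 °C; viability read by CellTiter-Glo luminescence.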
On the % scale 0 is the no-effect control and ±100 the full control effect; potency means the concentration at half of the fitted maximal effect.

Compound	activity change, negative = growth inhibition	Potency
CC(=O)NCCc1nc2cc(NC(=O)c3ccccc3)ccc2n1C	11%	
COc1cccc(Cn2c(=O)c(-c3ccccc3)nc3cnc(OC)nc32)c1	-1.76%	
O=C(COC(=O)C1(c2ccc(F)cc2)CCCC1)N1CCNC1=O	-6.05%	
CCCn1cc(SCC(N)=O)c2ccccc21	12.8%	
COC(=O)CN1C(=O)[C@H]2[C@@H](/C=C/c3ccccc3)N3C(=O)CN(CC4CC4)C(=O)[C@@]3(Cc3ccccc3)[C@H]2C1=O	-1.54%	
COc1ccc(NS(=O)(=O)c2ccc(NC(=S)NC(=O)CC(C)C)cc2)cc1		18.4 µM (active)
CN(C)c1ccc(/C=N/Nc2cc(N3CCOCC3)nc(N3CCOCC3)n2)cc1		inactive
CC(C)(CNC(=O)c1ccc(Cl)c(S(=O)(=O)N2CCc3ccccc3C2)c1)N1CCOCC1		23.1 µM (active)
O=C(CNC(=O)c1ccco1)NNC(=O)c1ccc(Br)cc1	17.5%	
CC1(c2nnc(-c3ccncc3)o2)CC(c2cccnc2)=NO1 (centres undefined)	-1.46%	
Cc1ccc(C(=O)OCC(=O)NCc2ccc3c(c2)OCO3)s1	-5.24%	
O=C(Cc1ccccc1)NC(=S)Nc1ccc(N2CCCCC2)cc1		23.1 µM (active)
CCc1c(C)sc(NC(=O)/C=C/c2ccc3c(c2)OCO3)c1C(=O)OC	-0.669%	
S=C(NCc1ccc2c(c1)OCO2)NCc1ccco1	-18.3%	
O=c1cc(CO)oc(C(Nc2cccc([N+](=O)[O-])c2)c2ccccn2)c1O (centres undefined)	-2.19%	
O=C(CC1SCCNC1=O)Nc1ccc(Cl)c(Cl)c1 (centres undefined)	6.06%	
Cc1c(S(=O)(=O)NC(C)c2ccccc2)c(=O)n(C)c(=O)n1C (centres undefined)	-1.62%	
COc1ccccc1S(=O)(=O)c1c(C)cc(C)[nH]c1=O	3.84%	
Clc1ccc(Cn2ncc3c(NCc4cccnc4)ncnc32)cc1		20.6 µM (active)
COc1cccc2c1OCC1COc3c(c(=O)n(C)c(=O)n3C)C21 (centres undefined)	2.66%	
N#Cc1ccc(-c2cccs2)nc1SCc1ccc(Br)cc1	-9.03%	
COc1ccc(S(=O)(=O)N2CCOCC2)cc1NC(=O)CSc1ncnc2ccccc12	22.5%	
O=C(O)C(=Cc1ccc([N+](=O)[O-])cc1)CCc1ccccc1	-10.6%	
Cc1cc(NC(=O)c2cccc(Cl)c2)ccc1-c1cc2ccccc2oc1=O		23.1 µM (active)
O=C(NCC(=O)N1CCCCCCC1)c1ccccc1Cl	12.3%	
Cc1nn(-c2ccccc2)c(C)c1C(=O)OCC(=O)NC(=O)NC1CCCCC1		29.1 µM (active)

Compound	activity change, negative = growth inhibition	Potency
CC(CN1CCOCC1)OC(=O)c1ccc(Cl)cc1Cl (centres undefined)	-0.492%	
CC(C)CCC(=O)Nc1cc(S(=O)(=O)N2CCOCC2)ccc1N1CCCC1	6.5%	
COc1ccccc1Nc1nc(N)nc(CSC(=S)N2CCOCC2)n1	-14.6%	
O=C(O)Cc1ccc(NCc2ccccc2Cl)cc1	10.5%	
CN(C(=O)CSc1nnnn1-c1ccccc1)C1CCCCC1	0.578%	
CN1CCCC1CCO[C@@](C)(c1ccccc1)c1ccc(Cl)cc1 (some centres undefined)		14.6 µM (active)
Cc1cccc(-c2ncc(CN3CCC(CO)(CCCc4ccccc4)CC3)cn2)c1		23.1 µM (active)
COc1ccc(Cl)cc1C(=O)NCC#N	-11.5%	
O=C(CN1CCCCC1)Nc1ccccc1C(=O)NC1CC1	-14.5%	
O=C1CCc2cc(S(=O)(=O)Nc3ccc(C(F)(F)F)cc3)cc3c2N1CC3	-17.8%	
CCCS(=O)(=O)N1CCCC(C(=O)N2CCN(c3ccccc3)CC2)C1 (centres undefined)	-5.33%	
COc1ccc(OC)c(CNC(=O)Cn2nc(C)c3c(C)n(-c4ccc(C)cc4)nc3c2=O)c1		16.4 µM (active)
COc1ccc(NC(=O)CCCN2C(=O)CCn3nc(-c4cn(C)c5ccccc45)cc32)cc1OC		23.1 µM (active)
NC(=O)Cn1nc([N+](=O)[O-])nc1Oc1ccc(Br)cc1	11.7%	
CCN(CC)S(=O)(=O)c1ccc(Cl)c(NC(=O)c2ccncc2)c1	-13.3%	
O=C(COc1ccc([N+](=O)[O-])cc1Cl)Nn1cnnc1	2.52%	
COc1ccc(C(=O)COC(=O)c2nn(C)c(=O)c3ccccc23)c(OC)c1	5.24%	
CS(=O)(=O)Nc1cccc(-c2cncnc2Nc2ccccc2)c1	-2.18%	
CCOC(=O)c1ccc(NC(=O)CC2C(=O)N(c3cccc(OC)c3)C(=O)N2C2CCCCC2)cc1 (centres undefined)		20.6 µM (active)
O=C(CSc1nnc(Nc2ccccc2)s1)Nc1cccnc1Cl	6.65%	
Cn1c(-c2ccc(C(F)(F)F)cc2)cc2onc(-c3ccccc3)c2c1=O	-2.85%	
COc1cccc(NC(=O)CN(C)C(=O)CSCc2nc3scc(-c4cccs4)c3c(=O)[nH]2)c1	1.04%	
Cc1ccc(C)c(NC(=O)NNC(=O)c2ccc3ccccc3c2O)c1	-26.2%	
Cc1ccccc1CSc1nnc(-c2ccccn2)n1N	-17.6%	
COc1ccc(NS(=O)(=O)c2cc(NC(=O)c3ccc(S(=O)(=O)N(C)C)cc3)ccc2N2CCOCC2)cc1	-17.8%	
CC(=O)c1ccc(-c2nnc(CCC(=O)N(C)Cc3cnc4ccccn34)o2)s1	-11.2%	

Compound	activity change, negative = growth inhibition	Potency
CS(=O)(=O)N1CCN(c2cccc(Cl)n2)CC1	-12.8%	
COc1cc(OC)c(NS(=O)(=O)c2cn(C)cn2)cc1Cl	8.31%	
COc1ccc(CCNC(=O)c2ccc3c(c2)sc2nc(-c4ccc(C)cc4)cn23)cc1OC		5.17 µM (active)
Cc1ccc(C(c2sc3nc(C)nn3c2O)N2CCN(c3ccccc3)CC2)cc1 (centres undefined)	-13.8%	
CNCC(O)c1ccc(O)c(O)c1 (centres undefined)	-15.9%	
COCc1c(C(=O)N/N=C\c2cccnc2)nnn1-c1nonc1N	-4.54%	
O=C(c1cccc(S(=O)(=O)N2CCOCC2)c1)N1CCOCC1	3.04%	
COc1ccccc1NC(=S)NC(=O)C(C)C	-4.21%	
Cc1cc(-n2cnc(-c3cn(C)nc3C)n2)no1	-0.924%	
CCn1cc(C(=O)NCCO)c(=O)c2cc(F)c(N3CCN(C)CC3)cc21	2.98%	
O=C(CCCl)Nc1ccc(S(=O)(=O)NCc2ccco2)cc1	-4.87%	
O=C(CCS(=O)(=O)Cc1ccccc1F)NCCCN1CCCCC1	-11.3%	
CCCCCCOc1ccc(OC(=O)c2cccnc2)cc1		13 µM (active)
CC1CCN(C(=O)c2ccc3c(=O)n4c(nc3c2)CCCCC4)CC1	1.08%	
CC(Nc1nc(N2CCOCC2)nc2ccccc12)c1ccccc1 (centres undefined)		18.4 µM (active)
CCN(CC(=O)Nc1ccc(NC(C)=O)cc1)C(=O)CSC(=S)N1CCCC1		7.31 µM (active)
CN1CCN(/N=C/c2ccc(C#N)cc2)CC1	-20.6%	
CCC1CN(CCNC(=O)c2ccsc2)Cc2cc(OC)ccc2O1 (centres undefined)	-14.3%	
CC(C)C[C@H](NC(=O)C1CC(=O)N(c2ccc3c(c2)OCCO3)C1)C(=O)NC1CCCC1 (some centres undefined)	7.04%	
COCCN1C2=C(COC(C)(C)C2)C(=S)NC1c1ccccc1 (centres undefined)	1.35%	
O=C(N/C(=C\c1ccc(O)cc1)C(=O)N1CCCCC1)c1ccccc1	12.8%	
CC(C)(CCl)C(=O)Nc1ccc(Sc2ccc(F)cc2)cc1		7.31 µM (active)
CC(CNC(=O)Cn1cnc2c(OCc3ccccc3)ncnc21)c1ccccc1 (centres undefined)	-19.5%	
Cc1noc(NS(=O)(=O)c2ccc(N/C=C/C(=O)c3ccccc3)cc2)c1C	-7.47%	
O=S1(=O)CC(N2CCN(Cc3ccccc3F)CC2)CN1Cc1cn(Cc2cccc(C(F)(F)F)c2)nn1 (centres undefined)		16.4 µM (active)
Nc1nonc1-n1nnc(C(=O)N/N=C/c2ccc(Cl)cc2)c1-c1ccc2c(c1)OCO2	-9.73%	

Compound	activity change, negative = growth inhibition	Potency
CCCc1cc(C(=O)Nc2ccc(C(=O)OC)cc2)cs1	6.02%	
COc1ccccc1OCC(=O)OCn1c(SC)nnc(C)c1=O	-7.86%	
O=C(O)CSc1ccc(S(=O)(=O)N2CCCC2)cn1	4.27%	
CCOC(=O)C1=C(c2ccccc2)N=C2SCC(=O)N2C1c1ccc(O)c(OC)c1 (centres undefined)	-16.8%	
O=C(O)c1ccc(NC(=O)C2CCCCC2)cc1	-7.37%	
COc1ccc(S(=O)(=O)N2CCN(C(=O)N(C)C)C2C)cc1 (centres undefined)	-7.79%	
COC(=O)c1ccc(NC(=O)CSc2nncn2-c2cccnc2)cc1	-7.79%	
C=O	1.38%	
CC(=O)c1ccc(OCCN2CCOCC2)cc1	-1.61%	
CC1(C(=O)NS(=O)(=O)c2ccccc2Cl)CCN1C(=O)c1cccc(F)c1 (centres undefined)	-10.8%	
CN(C)S(=O)(=O)c1cccc(C(=O)Nc2cccnc2)c1	-5.49%	
CCOC(=O)N1CCN(C(=O)c2ccc3nc4cc(Cl)ccc4c(=O)n3c2)CC1	-13.1%	
Cc1cc(C)c(NC(=O)CS(=O)CC(=O)Nc2cccnc2)c(C)c1 (centres undefined)	0.606%	
Cc1ccc(S(=O)(=O)N2CCN(c3nc(-n4cnc5ccccc54)nc4ccccc34)CC2)cc1	-11.9%	
CC(=O)OCC(=O)C1(O)CCC2C3CC(C)C4=CC(=O)CCC4(C)C3C(O)CC21C (centres undefined)	-17.1%	
O=[N+]([O-])c1ccc(N2CCOCC2)cc1	-11.2%	
COC(=O)C1CCN(C(=O)COC(=O)c2cc(S(=O)(=O)N3CCOCC3)ccc2C)CC1	-11%	
O=C(COC(=O)c1ccc(O)cc1O)NNC(=O)c1cccs1	-10%	
COC(=O)c1ccc(C2C(Oc3ccccc3C)C(=O)N2CCc2ccc(OC)c(OC)c2)cc1 (centres undefined)		14.6 µM (active)
O=C1c2oc3ccccc3c(=O)c2C(c2cccc(O)c2)N1c1ccccn1 (centres undefined)		20.6 µM (active)
Clc1ccc(C[n+]2cc(-c3ccccc3)n3c2CCC3)cc1		5.17 µM (active)
CC1CCc2c(sc3c2C2=NS(=O)(=O)CCN2C=N3)C1 (centres undefined)	-10.8%	
CCOCCCNC(=O)C(NC(=O)c1ccc(=O)[nH]c1)c1ccc(C)cc1 (centres undefined)	-13.8%	
COc1ccc(CCNC(=O)CN2C(=O)COc3ccc(S(=O)(=O)N4CCCC4)cc32)cc1OC	-1.61%	
O=C(CCSCc1ccccc1F)N1CCN(c2ccc(Cl)cc2)CC1		18.4 µM (active)
C(=Nc1ccc(/C=C/c2ccnc3ccccc23)cc1)Nc1ccc(/C=C/c2ccnc3ccccc23)cc1		8.91 µM (active)
